Measurements reported in PubChem BioAssay.
Values joined by “and” are separate entries in the source; they are usually repeats but may differ in a detail not shown here. Equal entries are not always repeated. Inconclusive results are not listed. Active and inactive are the calls of the source. Unless noted, no stated cut-off is given here; in the data, active means inhibition above about 80%; inactive means the rest.

Legend:
[1] = growth inhibition of DIPG glioma cells, dose response, cell-based, JHH-DIPG-1, MIPE4.0, CellTiter-Glo, qHTS (AID 1347062; cut-off not given, nearly all actives have AC50 up to about 27 µM); settings: JHH-DIPG-1 viability, CellTiter-Glo ATP luminescence
[2] = growth inhibition of DIPG glioma cells, dose response, cell-based, SU-DIPG-IV, MIPE4.0, CellTiter-Glo, qHTS (AID 1347063; cut-off not given, nearly all actives have AC50 up to about 30 µM;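 further: compound exposure lasted 48 hours before the viability readout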); settings: SU-DIPG-IV viability, CellTiter-Glo ATP luminescence
[3] = growth inhibition of DIPG glioma cells, dose response, cell-based, SU-DIPG-XIII, MIPE5.0, CellTiter-Glo, qHTS (AID 1347064; cut-off not given, nearly all actives have AC50 up to about 23 µM); settings: SU-DIPG-XIII viability, CellTiter-Glo ATP luminescence
[4] = viability loss in pontine glioma line – cell-based, SU-DIPG-XXV, MIPE5.0, CellTiter-Glo, qHTS, dose response (AID 1347065; cut-off not given, nearly all actives have AC50 up to about 26 µM;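 further: cells exposed to compound for 48 hours before ATP readout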); settings: CellTiter-Glo ATP luminescence
[5] = SU-DIPG-VI glioma cell viability, MIPE4.0 library, CellTiter-Glo luminescence, qHTS (AID 1347066; cut-off not given, nearly all actives have AC50 up to about 30 µM;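 further: cells exposed to compound for 48 hours before readout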); settings: CellTiter-Glo ATP luminescence
[6] = JHH-DIPG-1 glioma cell viability, MIPE5.0 library, CellTiter-Glo luminescence, qHTS (AID 1347067; cut-off not given, nearly all actives have AC50 up to about 26 µM;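 further: cells exposed to compound for 48 hours before readout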); settings: JHH-DIPG-1 glioma viability, CellTiter-Glo ATP luminescence
[7] = SU-DIPG-XXV glioma cell viability, MIPE5.0 library, qHTS (AID 1347068; cut-off not given, nearly all actives have IC50 up to about 30 µM)
[8] = LFS_MB_1R medulloblastoma cell growth inhibition, synergistic combos for chromothripsis tumors, cisplatin or BGB combos (AID 1671452); settings: LFS_MB_1R medulloblastoma cells, stronger effect = higher value;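 further: cells exposed for 96 hours before readout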
[9] = CRL2098 osteosarcoma cell growth inhibition, synergistic combos for chromothripsis tumors, BGB or cisplatin IC20 combos (AID 1671454); settings: CRL2098 osteosarcoma cells, drug combinations, stronger effect = higher value;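 further: cells exposed for 96 h before readout; 0% = vehicle DMSO and 100% = killing by high DMSO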
[10] = HD-MB03 medulloblastoma cell growth inhibition, synergistic combos for chromothripsis tumors, BGB or cisplatin IC20 combos (AID 1671455; in the data active means inhibition above about 83%;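 further: 0% = vehicle DMSO and 100% = high DMSO as cytotoxic control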); settings: HD-MB03 medulloblastoma cells, stronger effect = higher value
[11] = UWB1.289 ovarian carcinoma cell growth inhibition, synergistic combos for chromothripsis tumors, BGB or cisplatin combos (AID 1671456); settings: UWB1.289 ovarian carcinoma cells, stronger effect = higher value;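 further: cells exposed to compound for four days; 0% = vehicle DMSO and 100% = killing by high DMSO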
[12] = LFS_MB_2R medulloblastoma cell growth inhibition, synergistic combos for chromothripsis tumors, cisplatin combos (AID 1671457); settings: LFS_MB_2R medulloblastoma cells, stronger effect = higher value;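 further: cells exposed to compound for four days before readout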
[13] = UWB1.289_BRCA1 ovarian cancer growth, cell-based, BGB or cisplatin combinations (AID 1671459); settings: UWB1.289 BRCA1 ovarian carcinoma, drug combinations, stronger effect = higher value
[14] = human astrocyte viability loss, single and combined drugs, cytotoxicity control for chromothriptic childhood tumor combination screen, cell-based, BGB or cisplatin IC20 combos (AID 1671460); settings: Human astrocytes, drug combinations, stronger effect = higher value;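 further: cells exposed to compounds for 96 hours before viability readout; 0% = vehicle and 100% = killing control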
[15] = growth inhibition of BT084 medulloblastoma cells, cell-based, ICGC_MB145, cisplatin and BGB IC40 combos (AID 1671461); settings: drug combinations, stronger effect = higher value;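 further: cells exposed to drugs for 96 hours; 0% = vehicle DMSO and 100% = high DMSO full killing control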
[16] = growth inhibition of RCMB18 medulloblastoma cells, cell-based, cisplatin and BGB IC40 combos (AID 1671462); settings: stronger effect = higher value;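 further: cells exposed to compound for four days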
[17] = growth inhibition of CRL1545 osteosarcoma cells, cell-based, cisplatin and BGB IC20 combos (AID 1671464); settings: stronger effect = higher value;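 further: cells exposed to compound for 96 hours before readout; 0% = vehicle DMSO and 100% = high DMSO killing control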
[18] = target: Mitogen-activated protein kinase 7 (Homo sapiens) (UniProt Q13164); experiment: ERK5 transactivation activators in reporter cells, primary screen, cell-based, HTS (AID 1508626;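 active means luciferase signal above three times the same-plate solvent-only control wells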;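 further: luciferase driven by Gal4-ERK5 fusion binding five Gal4 sites before minimal TATA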); settings: HeLa Gal4-ERK5 transactivation, 18 h, at 5 µM, stronger effect = higher value
[19] = viability rescue of complex I mutant cybrids, primary screen, cell-based, galactose medium, ATP luminescence (AID 1645843;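 active means z-score of at least 1.8 in each of two replicates, scored against plate mean and spread of sample wells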;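 further: positive z means more ATP and so rescue of galactose-driven cybrid death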); settings: complex I mutant cybrid cells, 72 h, stronger effect = higher value
[20] = measured here: combination with BGB IC40, at 0.05 µM
[21] = measured here: combination with cisplatin, at 0.5 µM
[22] = measured here: combination with cisplatin, at 5 µM
[23] = measured here: combination with BGB at IC20, at 0.5 µM
[24] = measured here: combination with cisplatin at IC20, at 0.5 µM
[25] = measured here: combo with BGB at IC20, at 0.5 µM
[26] = measured here: combo with cisplatin at IC20, at 0.5 µM
[27] = measured here: inhibition with BGB combination, at 0.05 µM
[28] = measured here: inhibition with cisplatin combination, at 0.05 µM
[29] = BGB combination, concentration series, at 5 µM
[30] = cisplatin combination, concentration series, at 5 µM
[31] = measured here: combo with BGB IC20, at 0.5 µM
[32] = measured here: combo with cisplatin IC20, at 0.5 µM
[33] = cisplatin combination, at 0.5 µM
[34] = measured here: BGB IC40 combination 0.05 uM, at 0.05 µM
[35] = measured here: BGB IC40 combination, at 0.05 µM
[36] = measured here: with BGB IC20 combination, at 0.5 µM
[37] = measured here: with cisplatin IC20 combination, at 0.5 µM

Mitogen-activated protein kinase 7 (Homo sapiens), sequence (Q13164 whole entry, looked up, the tested form may be a part): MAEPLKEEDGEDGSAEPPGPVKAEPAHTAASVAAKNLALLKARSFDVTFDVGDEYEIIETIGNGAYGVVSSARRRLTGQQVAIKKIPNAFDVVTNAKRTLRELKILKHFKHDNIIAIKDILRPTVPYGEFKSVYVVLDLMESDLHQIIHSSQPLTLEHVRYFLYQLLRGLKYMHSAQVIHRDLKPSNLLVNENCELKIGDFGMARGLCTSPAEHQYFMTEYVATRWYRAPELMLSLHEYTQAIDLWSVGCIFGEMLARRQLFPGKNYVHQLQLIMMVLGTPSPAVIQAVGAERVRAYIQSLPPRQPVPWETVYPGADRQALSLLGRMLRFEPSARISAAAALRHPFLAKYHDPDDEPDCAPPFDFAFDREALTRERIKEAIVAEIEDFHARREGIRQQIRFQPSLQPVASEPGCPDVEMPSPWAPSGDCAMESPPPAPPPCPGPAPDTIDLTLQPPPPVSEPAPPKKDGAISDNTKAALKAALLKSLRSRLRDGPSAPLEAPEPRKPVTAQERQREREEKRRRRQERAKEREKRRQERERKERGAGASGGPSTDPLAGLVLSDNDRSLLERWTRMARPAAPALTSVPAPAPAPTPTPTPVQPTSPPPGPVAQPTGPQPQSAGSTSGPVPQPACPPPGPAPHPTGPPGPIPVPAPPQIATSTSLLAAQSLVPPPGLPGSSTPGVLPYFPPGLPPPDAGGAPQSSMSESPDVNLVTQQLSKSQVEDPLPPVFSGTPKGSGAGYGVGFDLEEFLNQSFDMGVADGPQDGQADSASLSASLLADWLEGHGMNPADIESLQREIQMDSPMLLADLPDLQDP

For `O=C(O)c1cc(=O)[nH]c(=O)[nH]1`, the outcome [1] was “inactive”, the outcome [2] was “inactive” and the outcome [3] was “inactive”. For the same molecule, the outcome [4] was “inactive”, the outcome [5] was “inactive” and the outcome [6] was “inactive”. For the same molecule, the outcome [7] was “inactive”, the inhibition ([8]; at 0.5 µM) was -8.32% (inactive) and -28.4% (inactive) and the inhibition [8, 20] was -17.9% and -11.5%. For the same molecule, the inhibition [8, 21] was 16.2% and -37.9%, the inhibition [8, 22] was -31% and -23.1% and the inhibition ([9]; at 0.5 µM) was 2.38% (inactive) and -59.4% (inactive). For the same molecule, the inhibition [9, 23] was -8.75% and -29.4%, the inhibition [9, 24] was 11.3% and -77.4% and the inhibition ([10]; at 0.5 µM) was 6.65% (inactive) and -10.7% (inactive). For the same molecule, the inhibition [10, 25] was 8.02% and -14.5%, the inhibition [10, 26] was 1.03% and -2.03% and the inhibition ([11]; at 0.5 µM) was 9.26% (inactive) and -11.7% (inactive). For the same molecule, the inhibition [11, 27] was 1.2% and -34.8%, the inhibition [11, 28] was -6.87% and -27.5% and the inhibition ([12]; at 0.5 µM) was 8.17% (inactive) and -25% (inactive). For the same molecule, the inhibition [12, 21] was -0.428% and -22.3%, the inhibition [12, 22] was 15.8% and -23.2% and the inhibition [13, 29] was 11.8% and -20.6%. The inhibition ([13]; at 0.5 µM) was 7.12% (inactive) and -21.5% (inactive), the inhibition [13, 30] was 16.5% and -12.9% and the inhibition ([14]; at 0.5 µM) was 6.1% (inactive) and -13.7% (inactive). The inhibition [14, 31] was 3.75% and -11.6%, the inhibition [14, 32] was 18.5% and -10.3% and the inhibition ([15]; at 0.5 µM) was 0.676% (inactive) and -23.4% (inactive). For the same molecule, the inhibition [15, 33] was 4.02% and -10.6%, the inhibition ([15]; cisplatin combination, at 5 µM) was -30.1% and 9.58% and the inhibition [15, 34] was 29.1% and 10.4%. The inhibition ([15]; single agent, at 5 µM) was 10.6% and -23.7%, the inhibition ([16]; at 0.5 µM) was 4.65% (inactive) and -11.2% (inactive) and the inhibition ([16]; cisplatin combo, at 5 µM) was 33.1% and 20.6%. The inhibition [16, 35] was 20.2% and -17.2%, the inhibition [16, 21] was 10.8% and 27.7% and the inhibition ([16]; single agent, at 5 µM) was -13.7% and -20.9%. For the same molecule, the inhibition ([17]; at 0.5 µM) was -2.03% (inactive) and 7.29% (inactive), the inhibition [17, 36] was -9.08% and 1.78% and the inhibition [17, 37] was 1.49% and 10%. For the same molecule, the inhibition ([17]; single agent, at 0.05 µM) was 0.986% and -9.64% and the inhibition ([17]; single agent, at 5 µM) was -15.6% and -9.76%.

In the case of `Clc1ccc(C(Cn2ccnc2)OCc2ccsc2Cl)c(Cl)c1` (configuration not stated), the outcome [1] is reported as “inactive”, the luciferase signal [18] is reported as 72 AU (inactive) and the z-score [19] is reported as -1.6 (inactive).

With `CN1CCN(c2c(F)cc3c(=O)c(C(=O)O)cn4c3c2OCN4C)CC1` the outcome [1] was “inactive”, the outcome [2] was “inactive” and the outcome [5] was “inactive”. For the same molecule, the inhibition ([8]; at 0.5 µM) was -24.2% (inactive), the inhibition [8, 20] was -29.1% and the inhibition [8, 21] was -7.67%. For the same molecule, the inhibition [8, 22] was 23.6%, the inhibition ([9]; at 0.5 µM) was -52.3% (inactive) and the inhibition [9, 23] was -51%. For the same molecule, the inhibition [9, 24] was -59.8%, the inhibition ([10]; at 0.5 µM) was -2.64% (inactive) and the inhibition [10, 25] was 4.92%. The inhibition [10, 26] was 0.073%, the inhibition ([11]; at 0.5 µM) was -1.17% (inactive) and the inhibition [11, 27] was -15.9%. For the same molecule, the inhibition [11, 28] was 9.55%, the inhibition ([12]; at 0.5 µM) was -13.7% (inactive) and the inhibition [12, 21] was -20.3%. The inhibition [12, 22] was -60.6%, the inhibition [13, 29] was 1.13% and the inhibition ([13]; at 0.5 µM) was 0.06% (inactive). For the same molecule, the inhibition [13, 30] was 8.22%, the inhibition ([14]; at 0.5 µM) was 6.55% (inactive) and the inhibition [14, 31] was 4.16%. The inhibition [14, 32] was 12.5%, the inhibition ([15]; at 0.5 µM) was -6.03% (inactive) and the inhibition [15, 33] was -9.98%. It also gave an inhibition ([15]; cisplatin combination, at 5 µM) of 4.69%, an inhibition [15, 34] of 6.42% and an inhibition ([15]; single agent, at 5 µM) of -5.93%. For the same molecule, the inhibition ([16]; at 0.5 µM) was -12.6% (inactive), the inhibition ([16]; cisplatin combo, at 5 µM) was -14.3% and the inhibition [16, 35] was -20.1%. The inhibition [16, 21] was -5.19%, the inhibition ([16]; single agent, at 5 µM) was -1.41% and the inhibition ([17]; at 0.5 µM) was -1.5% (inactive). For the same molecule, the inhibition [17, 36] was -0.247%, the inhibition [17, 37] was -4.44% and the inhibition ([17]; single agent, at 0.05 µM) was -8.36%. For the same molecule, the inhibition ([17]; single agent, at 5 µM) was 2.43%.
